Screening results as filed in PubChem.
Shown are actives, neighbours in structure and some others; about 11% of the full set was active somewhere.
Ins promoter up: MIN6 insulin promoter up-regulation; AID 1625; z-score at 5 µM; 0.3% of 190,000 active; MIN6 insulin promoter-GFP reporter, high-content imaging; stronger effect = higher value;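 active = z-score above 3 at 5 µM with at least 500 cells counted in the well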
Autophagy HCS: autophagy modulation, high-content screen | MEF GFP-LC3 puncta imaging; test concentration mostly 10 µM | calls only at 10 µM (by protocol) | 0.98% of 190,000 active;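 active = percentage of spot-positive cells more than 3 SD above its plate mean, without a fluorescence outlier flag or 80% toxicity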
Insulin prom inh: TRM-6 insulin promoter activity inhibition; 0.9% of 130,000 active; AID 1273; TRM-6 cells (human fetal islet line), insulin promoter-eGFP reporter, imaging; reporter expression induced with tamoxifen; inhibition, % at 2 µM;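 active = inhibition above the mean plus 3 SD, with well images judged a real hit on visual review, cut at about 60% in these data, passing the limit was not always enough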
WT yeast gro inh: growth inhibition of WT yeast, mitochondrial fusion screen. inhibition, % at 10 µM. mitochondrial fusion phenotypic screen, WT strain. 2.1% of 190,000 active. AID 1362; in the data active = inhibition above about 58%; tested in S. cerevisiae
Lmaj promast: Leishmania major promastigote growth inhibition | AID 1063 | Leishmania major promastigotes, resazurin fluorescence viability | 9% of 200,000 active | inhibition, % at 10 µM; in the data active = inhibition above about 50%;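 also: promastigotes grown with compound for 44 hours at 28 °C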
Each line names hits and unclear results; the compound was inactive in the other large screens.

CCOC(=O)c1c(C)n(C)c2ccc(OCC(O)CN3CCC(C)CC3)cc12 (stereo not drawn)	none (no result: Insulin prom inh)
CCOC(=O)Cc1[nH]nc2c1C(c1ccsc1)C(C#N)=C(N)O2 (stereo not drawn)	none
Cc1cc(C)nc(Sc2ccc([N+](=O)[O-])cc2[N+](=O)[O-])n1	Lmaj promast 87
CCOC(=O)c1cc2c(N)c(C(=O)c3ccc(Br)cc3)sc2[nH]c1=O	none (no result: Insulin prom inh)
CCN1C(=O)c2cccc3c(NC(=O)c4ccc5c(c4)OCCO5)ccc1c23	none (no result: Insulin prom inh)
O=[N+]([O-])c1cc(CN2CCC(O)CC2)ccc1Cl	none (no result: Insulin prom inh)
CCOC(=O)c1c(NC(=O)CSc2nnc(-c3ccccc3C)n2C)sc(C(C)=O)c1C	Lmaj promast 73 (no result: Insulin prom inh)
CCNS(=O)(=O)c1cc(OC)ccc1OC	none
COc1ccc(NS(=O)(=O)c2cc(NC(=O)C3CC3)ccc2N2CCCCC2)cc1	Lmaj promast 55.8 (no result: Insulin prom inh)
CCOC(=O)Nc1nc(-c2ccccc2)c(C(=O)c2ccc(Cl)cc2)s1	WT yeast gro inh 59
Cn1c(C(=O)N2CCCc3ccccc32)cc2sccc21	none (no result: Ins promoter up, Insulin prom inh)
Cc1onc(-c2ccccc2Cl)c1C(=O)Nc1nnc(-c2cccc([N+](=O)[O-])c2)s1	WT yeast gro inh 64 (no result: Insulin prom inh)
CC1CCCc2sc3ncn(N)c(=N)c3c21 (stereo not drawn)	none (no result: Insulin prom inh)
CC(C)c1ccc(NC(=S)N2CCCC(c3ccc(F)cc3)=N2)cc1	none (no result: Autophagy HCS, Insulin prom inh, WT yeast gro inh, Lmaj promast)
Cc1cc[n+](CC(=O)c2ccc(NC(=O)c3ccccc3)cc2)c2ccccc12	WT yeast gro inh 60.5
COC(=O)CSc1cc(SCC(=O)OC)c(C#N)c(SCC(=O)OC)c1	Lmaj promast 64 (no result: Insulin prom inh)
COc1ccc(-n2cc(CNCCc3cnc[nH]3)c(-c3cccc(F)c3)n2)cc1	Lmaj promast 100
Cc1ccc(NC(=S)Nc2ccc(S(=O)(=O)N3CCOCC3)cc2)cc1S(=O)(=O)N1CCOCC1	none (no result: Insulin prom inh)
COC(=O)c1ccc(Nc2nnc(-c3ccc(C)c(S(=O)(=O)NCC4CCCO4)c3)c3ccccc23)cc1 (stereo not drawn)	Lmaj promast 92
COC(=O)c1ccc(/C=C(\C#N)c2nc3ccccc3s2)cc1	WT yeast gro inh 83.8
O=C(c1ccco1)N1CCN(C(=O)N2c3ccccc3Sc3ccccc32)CC1	Autophagy HCS active
CN1[C@@H](CC(=O)c2ccccc2)CCC[C@H]1C[C@H](O)c1ccccc1	Lmaj promast 88
Cc1ccc(F)cc1NC(=O)C12CC3CC(C1)CC(n1cnc([N+](=O)[O-])n1)(C3)C2	Lmaj promast 67 (no result: Insulin prom inh)
Cc1ccc(CNS(=O)(=O)c2ccc(C(F)(F)F)cc2)n1C	none (no result: Autophagy HCS, Insulin prom inh, WT yeast gro inh, Lmaj promast)
CCOC(=O)c1sc(NC(=O)c2ccccc2C(=O)O)c(C(=O)OCC)c1C	none (no result: Autophagy HCS, Insulin prom inh, WT yeast gro inh, Lmaj promast)
O=[N+]([O-])c1ccc(NC(=S)NCCc2ccccc2)cc1	WT yeast gro inh 81, Lmaj promast 74
Cc1cccc2cc(CN(Cc3ccccc3)C(=S)NCCCN(C)C)c(=O)[nH]c12	Lmaj promast 78 (no result: Insulin prom inh)
C/C(=N\Nc1ccc(Cl)c(C(=O)O)c1)c1ccc[nH]1	none (no result: Autophagy HCS, Insulin prom inh, WT yeast gro inh, Lmaj promast)
CCOCC(=O)Nc1cccc(SC)c1	none (no result: Insulin prom inh)
COc1ccc(-c2nn(C)c(=O)c3ccccc23)cc1NC(=O)Cn1nc(-c2ccccc2)c2ccccc2c1=O	Lmaj promast 65
O=S(=O)(c1cccs1)N1CCC(CO)(Cc2ccc(Cl)cc2)CC1	none (no result: Insulin prom inh)
S=C(NCc1cccnc1)Nc1ccc(Cl)c(Cl)c1	Lmaj promast 98
COc1cccc(-n2nnc3c(=O)n(CC(=O)N4CCCc5ccccc54)cnc32)c1	Lmaj promast 71
CCOC(=O)c1c(C)[nH]c(N=Nc2ccc(OC)cc2)c1C	none (no result: Autophagy HCS, Insulin prom inh, WT yeast gro inh, Lmaj promast)
C=CCNC(=O)c1c(Br)cnn1-c1ccc(C)cc1	none (no result: Insulin prom inh)
O=C1c2ccccc2C(=O)N1CCCON1C(=O)c2ccccc2C1=O	Lmaj promast 50
CC1CCC(NC(=O)COc2ccc(C(=O)c3ccccc3)cc2)CC1 (stereo not drawn)	none
CC(C)C(NC(=O)C12CC3CC(CC(C3)C1)C2)C(=O)O (stereo not drawn)	Lmaj promast 52.1
CCOc1c(C)cc(-c2ncccc2O)cc1C	Insulin prom inh 82
CCN1CCN(c2c(Cl)cccc2NC(=O)c2ccc([N+](=O)[O-])cc2)CC1	none
Cc1ccc(C2CCN(C(=O)Nc3ccccc3)C2)cc1 (stereo not drawn)	none (no result: Insulin prom inh)
CCCCC(c1nnnn1CC1CCCO1)N1CCN(c2ccccc2)CC1 (stereo not drawn)	none
COCCN(C(=O)c1cc(OC)c(OC)c(OC)c1)c1c(N)n(Cc2ccccc2)c(=O)[nH]c1=O	none (no result: Insulin prom inh)
Cc1nn(-c2nc3ccccc3[nH]2)c(N)c1-c1ccccc1	WT yeast gro inh 72, Lmaj promast 91
CCNc1nc(NCC)nc(N/N=C/c2ccc([N+](=O)[O-])o2)n1	Lmaj promast 98
CCc1ccc(OCC(=O)N2CCN=C2c2ccccc2)cc1	none
Cc1cc(CNCc2cn(C)nc2-c2ccc(Oc3ccccc3)cc2)on1	Lmaj promast 60 (no result: Insulin prom inh)
O=C(O)C(CC1CCCCC1)N1CCS(=O)(=O)CC1 (stereo not drawn)	none
C/C(=N\Nc1nc(N)cc(Cl)n1)c1cccc(N)c1	none
C#C[C@]1(O)CC[C@H]2[C@@H]3CCc4cc(OC)ccc4[C@H]3CC[C@@]21C	Autophagy HCS active (no result: Ins promoter up)
CC(C)Cn1c(N)c(C(=O)COC(=O)c2cnc(Cl)c(Cl)c2)c(=O)n(C)c1=O	none
COc1ccc(NC(=O)CN2CCN(Cc3ccc4c(c3)OCO4)CC2)cc1OC	Lmaj promast 71 (no result: Ins promoter up)
O=C(NC(=S)Nc1ccc(Cl)cn1)c1cccs1	none
Cn1c(=NC(=O)c2ccc(S(=O)(=O)N3CCCc4ccccc43)cc2)sc2cc(S(C)(=O)=O)ccc21	Lmaj promast 99 (no result: Ins promoter up, Insulin prom inh)
O=C(N/N=C/c1c[nH]c2ccccc12)C1CC1(c1ccccc1)c1ccccc1 (stereo not drawn)	WT yeast gro inh 80.7
Oc1ccccc1C1Nc2cccc3cccc(c23)N1	none
CN(C)CC1CCCCC1OC(=O)c1ccc(Cl)cc1 (stereo not drawn)	Lmaj promast 57 (no result: Insulin prom inh)
Cc1ccc(S(=O)(=O)N2CCN(C(=O)C3CCN(C(=O)c4ccccc4C)CC3)CC2)cc1C	none (no result: Insulin prom inh)
N/C(Cc1ccccc1Sc1ccccc1)=N\O	none
Cn1c(CC(=O)NC(C)(C)CO)c(Sc2ccccc2)c2ccccc21	none
c1ccc2c(c1)CCN(C1=Nc3cccc4cccc1c34)C2	Lmaj promast 69
CCOC(=O)C1(Cc2ccccc2C(F)(F)F)CCN(C2CCN(C(C)=O)CC2)CC1	Lmaj promast 77.1 (no result: Insulin prom inh)
Cc1nc2ccccc2c2oc(C(=O)Nc3ccc(C(C)C)cc3)cc12	WT yeast gro inh 61
COc1ccccc1NS(=O)(=O)c1cccc(C(=O)N/N=C/c2ccc(C)o2)c1	none (no result: Ins promoter up, Insulin prom inh)
COc1cc(NC(=O)CCCc2c[nH]c3ccccc23)cc(OC)c1	none (no result: Insulin prom inh)
CCN(CC)S(=O)(=O)c1cccc(-c2nnc(SCC(=O)NC)n2N)c1	none
CCOC(=O)c1[nH]c2ccc(OC)cc2c1NC(=O)CN1CCC2(CC1)OCCO2	none
Cc1ccccc1-n1c(SCC(=O)N/N=C/C=C/c2ccccc2[N+](=O)[O-])nc2ccccc2c1=O	Lmaj promast 60
OCCC1CN(Cc2cccn2-c2ccccn2)CCN1Cc1ccccc1 (stereo not drawn)	none (no result: Insulin prom inh)
Cc1cccc(C(=O)N2CCN(C(=O)c3cccc(C)c3)C(C)C2)c1 (stereo not drawn)	Autophagy HCS active (no result: Ins promoter up)
